Laboratory results reported in PubChem BioAssay (NCATS).
Values joined by “and” are separate entries in the source; they are usually repeats but may differ in a detail not shown here. Equal entries are not always repeated. Inconclusive results are not listed. Active and inactive are the calls of the source. The call rests on the fitted dose curve; in most records, active means well fitted curve in the direction sought with a large enough effect; inconclusive means small, poorly fitted or top-dose-only effect, or another doubt; inactive means no such curve, though single readings can be large; an effect the other way counts as inactive or inconclusive.

What was measured:
[1] = Cell Viability - Renal Proximal Tubule (AID 545);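 further: cells exposed to compound for 40 hours; nearly all actives have a fitted effect of over 40% in size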
How it was run: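 Cytotoxicity is scored as a concentration-dependent drop in cellular ATP in primary rat renal proximal tubule cells exposed for 40 hr. AC50 derives from Hill modelling.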

[2] = Cellular Toxicity (caspase-3) Jurkat (AID 655); settings: Jurkat caspase-3 activation, luminescence; caspase-3 activation: at 92.2 µM (top of the series), DMSO = 0%, tamoxifen = 100%;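 further: cells exposed to compound for 16 h at 37 °C before reading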
How it was run: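 Caspase 3/7 activation is scored as increased luminescence in Jurkat cells cultured with compound for 16 hours in complete medium. AC50 values come from Hill fits of qHTS concentration-response data normalized to DMSO and 100 uM tamoxifen controls.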

[3] = Cellular Toxicity (caspase-3) NIH 3T3 (AID 666);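 further: caspase signal read after 16 h compound exposure; 0% = DMSO basal and 100% = 100 µM tamoxifen stimulation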
How it was run: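 Concentration-response qHTS in NIH 3T3 mouse fibroblasts scores caspase-3/7 activation as rising luminescence after 16 hr compound exposure. Signals are scaled between DMSO-only and 100 uM tamoxifen.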

[4] = Cellular Toxicity (caspase-3) Renal Proximal Tubule (AID 667);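 further: cells exposed to compound for 16 hours at 37 °C before detection; 0% = DMSO basal and 100% = 10 µM staurosporine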
How it was run: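 In qHTS format, rat primary proximal tubule cells seeded at 1000 per well are exposed to compounds for 16 hours at 37 °C. An increase in Caspase-Glo 3/7 luminescence indicates caspase activation.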

[5] = Cell Viability - LYMP1-003 - Assay at 24 hr (AID 963);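 further: plate controls were DMSO only for no effect and tetraoctylammonium bromide positive control for full effect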
How it was run: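 Acute toxicity in LYMP1-003 lymphoblastoid cells: 24 hr compound treatment at 37 C, ATP measured with CellTiter-Glo after 30 min at room temperature. AC50 derived by fitting the Hill equation to qHTS titrations.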

[6] = Cell Viability - LYMP1-003 - Assay at 40 hr (AID 964); further: on the % scale 0 is the no-effect control and ±100 the full control effect; nearly all actives have a fitted effect of over 60% in size
How it was run: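 This qHTS cytotoxicity screen treats human lymphoblastoid cells (LYMP1-003) with compounds for 40 hr and quantifies cellular ATP via luciferase luminescence.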

[7] = Cell Viability - LYMP2-009 (AID 968);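 further: 0% = DMSO alone and the full-kill end = tetraoctylammonium bromide at 92 µM; nearly all actives have a fitted effect of over 55% in size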
[8] = Cell Viability - LYMP2-011 (AID 969);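 further: 0% = DMSO only and full inhibition = 92 µM tetraoctylammonium bromide; nearly all actives have a fitted effect of over 60% in size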
How it was run: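 Acute toxicity is scored as a concentration-dependent drop in intracellular ATP of a human lymphoblastoid line after 24 hr treatment. Values are AC50s modeled with the Hill equation.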

[9] = Cell Viability - LYMP2-019 (AID 973);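 further: 0% = DMSO alone and full effect = 92 µM tetraoctylammonium bromide; nearly all actives have a fitted effect of over 55% in size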
How it was run: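 Cells plated at 2500/well and allowed 5 hr at 37 C before compound addition. After 24 hr incubation, CellTiter-Glo reagent was added, plates sat 30 min at room temperature, and luminescence was recorded.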

[10] = Cell Viability - LYMP2-002 (AID 977);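 further: plate controls were DMSO only for no effect and 92 µM tetraoctylammonium bromide for full effect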
How it was run: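 Luminescent ATP readout (CellTiter-Glo, 30 min room temperature) after 24 h compound exposure at 37 C of a human lymphoblastoid line, 2500 cells/well. AC50 values derived by standard Hill fitting of qHTS concentration-response data.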

[11] = Cell Viability - LYMP2-010 (AID 981); further: on the % scale 0 is the no-effect control and ±100 the full control effect; nearly all actives have a fitted effect of over 55% in size
How it was run: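 Acute toxicity is scored as a concentration-dependent loss of cellular ATP in human lymphoblastoid cells after 24 hr compound exposure in complete medium. Tetraoctylammonium bromide is the positive control.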

[12] = Cell Viability - LYMP2-014 (AID 983);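 further: plate controls were DMSO only for no effect and 92 µM tetraoctylammonium bromide for full effect; nearly all actives have a fitted effect of over 50% in size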
How it was run: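 Decrease in intracellular ATP after 24 hr treatment at 37 C, measured by luciferase luminescence, indicated cytotoxicity. Concentration-response data were fitted with the standard Hill equation to give AC50.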

[13] = Cell Viability - LYMP2-020 (AID 986);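 further: plate controls were DMSO only for no effect and tetraoctylammonium bromide at 92 µM for full effect; nearly all actives have a fitted effect of over 55% in size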
How it was run: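 Acute cytotoxicity in a human lymphoblastoid line is scored as a concentration-dependent fall in cellular ATP after 24 hr at 37 C in complete medium. The positive control is tetraoctylammonium bromide, and potency is given as Hill-fit AC50.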

[14] = Cell Viability - LYMP2-022 (AID 987)
How it was run: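 Acute toxicity in a human lymphoblastoid line is scored as decreased intracellular ATP after 24 hr compound treatment at 37 C. ATP is measured by CellTiter-Glo luminescence; curves are fitted with the Hill equation to give AC50.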

[15] = qHTS assay for environmental chemicals that activate the Aryl hydrocarbon Receptor (AhR) signaling pathway (AID 651777); settings: 1A2-DRE human hepatoma cells, luciferase, 24 h; activation: hits give high values; further: % of control where 0% means no effect; nearly all actives have a fitted effect of over 15% in size
How it was run: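 Human hepatoma 1A2-DRE cells stably carrying a DRE/CYP1A2 promoter–luciferase reporter, 1,200 cells/well, exposed to compound 24 hr at 37 C. Luciferase read by One-Glo luminescence after 30 min at room temperature; increased signal marks AhR activation.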

[16] = qHTS assay for cell viability of the p53RE-bla HCT-116 cell line (AID 743292)
How it was run: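 CellSensor p53RE-bla HCT-116 cells (4,000/well) pre-incubated 5 h at 37 C, then exposed to compounds in DMSO for 16 h at 37 C. Viability read as ATP content by CellTiter-Glo luminescence after 30 min at room temperature.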

[17] = Cell Viability - N2a (AID 540); settings: N2a mouse neuroblastoma cell viability; activity change, negative = cytotoxicity: at 92.2 µM (top of the series);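 further: cells exposed to compound for 40 h at 37 °C; plate controls were DMSO alone for no effect and tamoxifen control for full effect; nearly all actives have a fitted effect of over 45% in size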
How it was run: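 First, 1500 N2a cells per well incubate 5 hr at 37 °C; next, compounds are added and incubated 40 hr at 37 °C; finally CellTiter-Glo is added and luminescence read after 20 min, with AC50 derived by Hill modeling.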

[18] = Cell Viability - LYMP2-006 (AID 978); further: on the % scale 0 is the no-effect control and ±100 the full control effect; nearly all actives have a fitted effect of over 60% in size
How it was run: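 Concentration-dependent loss of intracellular ATP in a human lymphoblastoid line after 24 hr treatment at 37 C was measured by CellTiter-Glo luminescence, with AC50 values obtained from standard Hill-equation modelling.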

[19] = target: Peroxisome proliferator-activated receptor alpha (Homo sapiens) (UniProt Q07869); experiment: qHTS assay for small molecule agonists of the peroxisome proliferator-activated receptor alpha (PPARalpha) signaling pathway (AID 651778); settings: PathHunter PPARalpha complementation, chemiluminescence, 6 h; hits give high values; further: % of control where 0% means no effect
Chain of Peroxisome proliferator-activated receptor alpha (Homo sapiens) (Q07869 whole entry, looked up): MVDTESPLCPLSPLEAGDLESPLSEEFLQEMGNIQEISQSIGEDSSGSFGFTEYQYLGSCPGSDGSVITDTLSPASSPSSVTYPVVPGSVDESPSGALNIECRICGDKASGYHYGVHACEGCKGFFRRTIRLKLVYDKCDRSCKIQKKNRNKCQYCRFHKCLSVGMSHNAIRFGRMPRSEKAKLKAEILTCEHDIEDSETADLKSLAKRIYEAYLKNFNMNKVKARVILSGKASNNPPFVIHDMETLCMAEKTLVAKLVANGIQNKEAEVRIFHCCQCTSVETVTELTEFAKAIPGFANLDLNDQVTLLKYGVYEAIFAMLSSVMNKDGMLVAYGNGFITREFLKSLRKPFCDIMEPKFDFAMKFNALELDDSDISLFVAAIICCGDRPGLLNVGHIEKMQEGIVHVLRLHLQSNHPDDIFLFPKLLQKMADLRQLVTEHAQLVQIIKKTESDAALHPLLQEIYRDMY
How it was run: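 Cells plated at 2,000/well and held overnight at 37 C, 5% CO2, then compound added by pin tool for 6 hr; after PathHunter detection reagent and 60 min at room temperature, chemiluminescence from enzyme complementation was read.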

[20] = MultiTox-Fluor Cytotoxicity Assay - LYMP1-001 - Dead Cells (AID 946);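 further: 0% = DMSO and 100% = tetraoctylammonium bromide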
How it was run: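 Seed 2500 LYMP1-001 cells/well, incubate 5 hr at 37 C; add compound, 16 hr at 37 C; add MultiTox-Fluor reagent, 60 min RT; read dead-cell fluorescence Ex/Em=485/520. Normalize to DMSO and 15 uM tetraoctylammonium bromide.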

O=C(O)c1cc(Cl)ccc1Cl
inactive: outcome [1] | caspase-3 activation [2] 0.232% | Potency [3] | outcome [4] | outcome [5] | Potency [6] | Potency [7] | Potency [8] | Potency [9] | Potency [10] | Potency [11] | Potency [12] | Potency [13] | Potency [14] | activation [15] -1.02% | Potency [16]

CCCN(CCC)c1c([N+](=O)[O-])cc(C(F)(F)F)cc1[N+](=O)[O-]
inactive: Potency [17] | outcome [1] | Potency [3] | Potency [6] | Potency [7] | Potency [8] | Potency [9] | Potency [10] | Potency [18] | Potency [11] | Potency [12] | Potency [13] | Potency [14] | activation [15] 0.344% and 0.563% | max response [19] 2.49% and -0.599% | Potency [16]

Cc1cccc(C)c1N
inactive: outcome [1] | Potency [3] | outcome [4] | outcome [20] | outcome [5] | Potency [6] | Potency [7] | Potency [8] | Potency [9] | Potency [10] | Potency [18] | Potency [13] | Potency [14] | activation [15] 1.32% | max response [19] 1.61%

CN(C)C(=O)Cl
inactive: outcome [1] | caspase-3 activation [2] -1.4% | Potency [3] | outcome [4] | outcome [20] | outcome [5] | Potency [6] | Potency [8] | Potency [9] | Potency [10] | Potency [11] | Potency [12] | Potency [13] | Potency [14] | activation [15] -0.443% | Potency [16]

Clc1cccc(Cl)c1Cl
inactive: Potency [17] | caspase-3 activation [2] -0.0806% | Potency [3] | outcome [4] | outcome [20] | outcome [5] | Potency [6] | Potency [7] | Potency [9] | Potency [10] | Potency [18] | Potency [11] | Potency [12] | Potency [13] | Potency [14] | activation [15] -1.51% and 0.659% | max response [19] -3.74% and -0.322% | Potency [16]

Nc1ccc([N+](=O)[O-])cc1[N+](=O)[O-]
inactive: outcome [1] | caspase-3 activation [2] 1.67% | Potency [3] | outcome [4] | outcome [20] | Potency [7] | Potency [8] | Potency [9] | Potency [12] | Potency [13] | Potency [14] | activation [15] 0.484% | max response [19] -8.48% | Potency [16]

O=[N+]([O-])c1ccc2c3c(cccc13)CC2
inactive: outcome [1] | caspase-3 activation [2] 0.699% | outcome [4] | outcome [20] | outcome [5] | Potency [7] | Potency [8] | Potency [9] | Potency [10] | Potency [18] | Potency [11] | Potency [12] | Potency [13] | Potency [14] | max response [19] -11.3% and -0.119% | Potency [16]
